# Assay results published in paper PMC11062922 (Nature Chemical Biology, 2023).
# Where two headings read alike, the source gives them in different places.
# What was measured:
# Conditions in all cases: read-out: apparent Kd, n = 1
# [1] = system: AXL
# [2] = system: CAMKK2
# [3] = system: CDC7
# [4] = system: CDK4
# [5] = system: CDK6
# [6] = system: DYRK1A
# [7] = system: ERCC2
# [8] = compound concentrations:100 nM and 1000 nM (sheet 'Lestaurtinib' of Supplementary Table 1),run:Lestaurtinib_02443_R3,Plate:MR009
# [9] = compound concentrations:100 nM and 1000 nM (sheet 'Lestaurtinib' of Supplementary Table 1),run:Lestaurtinib_02487_R1,Plate:MR012
# [10] = compound concentrations:100 nM and 1000 nM (sheet 'Lestaurtinib' of Supplementary Table 1),run:Lestaurtinib_02496_R3,Plate:MR013
# [11] = compound concentrations:100 nM and 1000 nM (sheet 'Lestaurtinib' of Supplementary Table 1),run:Lestaurtinib_02572_R1,Plate:MR015
# [12] = compound concentrations:100 nM and 1000 nM (sheet 'Lestaurtinib' of Supplementary Table 1),run:Lestaurtinib_02724_R3,Plate:MR021
# [13] = compound concentrations:100 nM and 1000 nM (sheet 'Lestaurtinib' of Supplementary Table 1),run:Lestaurtinib_02339_R2,Plate:MR001
# [14] = compound concentrations:100 nM and 1000 nM (sheet 'Lestaurtinib' of Supplementary Table 1),run:Lestaurtinib_02437_R3,Plate:MR007
# [15] = compound concentrations:100 nM and 1000 nM (sheet 'Lestaurtinib' of Supplementary Table 1),run:Lestaurtinib_02473_R3,Plate:MR010
# [16] = compound concentrations:100 nM and 1000 nM (sheet 'Lestaurtinib' of Supplementary Table 1),run:Lestaurtinib_02496_R2,Plate:MR013
# [17] = compound concentrations:100 nM and 1000 nM (sheet 'Lestaurtinib' of Supplementary Table 1),run:Lestaurtinib_02367_R1,Plate:MR003
# [18] = compound concentrations:100 nM and 1000 nM (sheet 'Lestaurtinib' of Supplementary Table 1),run:Lestaurtinib_02896_R1,Plate:MR030
# [19] = compound concentrations:100 nM and 1000 nM (sheet 'Lestaurtinib' of Supplementary Table 1),run:Lestaurtinib_02407_R2,Plate:MR005
# [20] = compound concentrations:100 nM and 1000 nM (sheet 'Lestaurtinib' of Supplementary Table 1),run:Lestaurtinib_02443_R2,Plate:MR009
substance,measurement,setting,value
Lestaurtinib,potency estimated from few doses,[1]; [8],2130 nM
same,potency estimated from few doses,[1]; [9],600 nM
same,potency estimated from few doses,[1]; [10],2230 nM
same,potency estimated from few doses,[1]; [11],1420 nM
same,potency estimated from few doses,[1]; [12],1340 nM
same,potency estimated from few doses,[2]; [13],1820 nM
same,potency estimated from few doses,[2]; [14],149 nM
same,potency estimated from few doses,[2]; [15],1930 nM
same,potency estimated from few doses,[2]; [9],596 nM
same,potency estimated from few doses,[2]; [16],2180 nM
same,potency estimated from few doses,"[2]; compound concentrations:100 nM and 1000 nM (sheet 'Lestaurtinib' of Supplementary Table 1),run:Lestaurtinib_02566_R2,Plate:MR014",1960 nM
same,potency estimated from few doses,[2]; [11],1810 nM
same,potency estimated from few doses,[3]; [17],1400 nM
same,potency estimated from few doses,"[3]; compound concentrations:100 nM and 1000 nM (sheet 'Lestaurtinib' of Supplementary Table 1),run:Lestaurtinib_02367_R3,Plate:MR003",1000 nM
same,potency estimated from few doses,"[3]; compound concentrations:100 nM and 1000 nM (sheet 'Lestaurtinib' of Supplementary Table 1),run:Lestaurtinib_02381_R2,Plate:MR004",1530 nM
same,potency estimated from few doses,[3]; [15],2080 nM
same,potency estimated from few doses,"[3]; compound concentrations:100 nM and 1000 nM (sheet 'Lestaurtinib' of Supplementary Table 1),run:Lestaurtinib_02748_R3,Plate:MR024",1650 nM
same,potency estimated from few doses,"[3]; compound concentrations:100 nM and 1000 nM (sheet 'Lestaurtinib' of Supplementary Table 1),run:Lestaurtinib_02752_R1,Plate:MR025",1240 nM
same,potency estimated from few doses,"[3]; compound concentrations:100 nM and 1000 nM (sheet 'Lestaurtinib' of Supplementary Table 1),run:Lestaurtinib_02752_R2,Plate:MR025",1760 nM
same,potency estimated from few doses,"[3]; compound concentrations:100 nM and 1000 nM (sheet 'Lestaurtinib' of Supplementary Table 1),run:Lestaurtinib_02795_R3,Plate:MR022",1510 nM
same,potency estimated from few doses,[3]; [18],591 nM
same,potency estimated from few doses,"[3]; compound concentrations:100 nM and 1000 nM (sheet 'Lestaurtinib' of Supplementary Table 1),run:Lestaurtinib_02896_R2,Plate:MR030",1330 nM
same,potency estimated from few doses,"[3]; compound concentrations:100 nM and 1000 nM (sheet 'Lestaurtinib' of Supplementary Table 1),run:Lestaurtinib_03260_R2,Plate:MR033",1690 nM
same,potency estimated from few doses,"[4]; compound concentrations:100 nM and 1000 nM (sheet 'Lestaurtinib' of Supplementary Table 1),run:Lestaurtinib_02367_R2,Plate:MR003",2190 nM
same,potency estimated from few doses,[4]; [19],1650 nM
same,potency estimated from few doses,"[4]; compound concentrations:100 nM and 1000 nM (sheet 'Lestaurtinib' of Supplementary Table 1),run:Lestaurtinib_02438_R1,Plate:MR008",2240 nM
same,potency estimated from few doses,"[4]; compound concentrations:100 nM and 1000 nM (sheet 'Lestaurtinib' of Supplementary Table 1),run:Lestaurtinib_02438_R3,Plate:MR008",2250 nM
same,potency estimated from few doses,[4]; [20],2230 nM
same,potency estimated from few doses,"[4]; compound concentrations:100 nM and 1000 nM (sheet 'Lestaurtinib' of Supplementary Table 1),run:Lestaurtinib_02482_R3,Plate:MR011",2220 nM
same,potency estimated from few doses,"[4]; compound concentrations:100 nM and 1000 nM (sheet 'Lestaurtinib' of Supplementary Table 1),run:Lestaurtinib_02606_R1,Plate:MR019",1720 nM
same,potency estimated from few doses,[4]; [12],1990 nM
same,potency estimated from few doses,"[4]; compound concentrations:100 nM and 1000 nM (sheet 'Lestaurtinib' of Supplementary Table 1),run:Lestaurtinib_02766_R2,Plate:MR027",1370 nM
same,potency estimated from few doses,[4]; [18],1400 nM
same,potency estimated from few doses,"[5]; compound concentrations:100 nM and 1000 nM (sheet 'Lestaurtinib' of Supplementary Table 1),run:Lestaurtinib_02339_R3,Plate:MR001",1400 nM
same,potency estimated from few doses,[5]; [17],1630 nM
same,potency estimated from few doses,"[5]; compound concentrations:100 nM and 1000 nM (sheet 'Lestaurtinib' of Supplementary Table 1),run:Lestaurtinib_02381_R1,Plate:MR004",1670 nM
same,potency estimated from few doses,[5]; [19],1670 nM
same,potency estimated from few doses,[5]; [8],2020 nM
same,potency estimated from few doses,[5]; [10],1830 nM
same,potency estimated from few doses,"[5]; compound concentrations:100 nM and 1000 nM (sheet 'Lestaurtinib' of Supplementary Table 1),run:Lestaurtinib_02601_R1,Plate:MR018",1350 nM
same,potency estimated from few doses,"[5]; compound concentrations:100 nM and 1000 nM (sheet 'Lestaurtinib' of Supplementary Table 1),run:Lestaurtinib_02765_R3,Plate:MR026",1590 nM
same,potency estimated from few doses,[5]; [18],1370 nM
same,potency estimated from few doses,"[5]; compound concentrations:100 nM and 1000 nM (sheet 'Lestaurtinib' of Supplementary Table 1),run:Lestaurtinib_03260_R1,Plate:MR033",914 nM
same,potency estimated from few doses,"[5]; compound concentrations:100 nM and 1000 nM (sheet 'Lestaurtinib' of Supplementary Table 1),run:Lestaurtinib_03260_R3,Plate:MR033",157 nM
same,potency estimated from few doses,[6]; [13],2310 nM
same,potency estimated from few doses,"[6]; compound concentrations:100 nM and 1000 nM (sheet 'Lestaurtinib' of Supplementary Table 1),run:Lestaurtinib_02381_R3,Plate:MR004",820 nM
same,potency estimated from few doses,[6]; [20],1580 nM
same,potency estimated from few doses,"[6]; compound concentrations:100 nM and 1000 nM (sheet 'Lestaurtinib' of Supplementary Table 1),run:Lestaurtinib_02566_R1,Plate:MR014",1580 nM
same,potency estimated from few doses,"[6]; compound concentrations:100 nM and 1000 nM (sheet 'Lestaurtinib' of Supplementary Table 1),run:Lestaurtinib_02577_R2,Plate:MR016",1670 nM
same,potency estimated from few doses,[6]; [12],987 nM
same,potency estimated from few doses,"[6]; compound concentrations:100 nM and 1000 nM (sheet 'Lestaurtinib' of Supplementary Table 1),run:Lestaurtinib_02766_R1,Plate:MR027",1760 nM
same,potency estimated from few doses,[6]; [18],1690 nM
same,potency estimated from few doses,"[6]; compound concentrations:100 nM and 1000 nM (sheet 'Lestaurtinib' of Supplementary Table 1),run:Lestaurtinib_03172_R3,Plate:MR031",1440 nM
same,potency estimated from few doses,[7]; [14],1320 nM
same,potency estimated from few doses,[7]; [9],161 nM
same,potency estimated from few doses,[7]; [16],1440 nM
